# In PubChem BioAssay AID827 (SRMLSC, 2007):
# The whole screen tested about 140,000 compounds, of which about 1,700 (1.2%) were called active. The sample holds actives, similar compounds and a random draw of the others, so the mix is not that of the screen. Values without a mark were called inactive.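 The calls were made as follows: active = viability at or below a set limit, 4 SD under the median of all tested compounds (cut at about 3.7% in these data); inactive = the rest.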
# Assay: viability loss in PTEN-deleted colon tumor cells – cell-based, HCT116, CellTiter-Glo, primary screen (AID 827);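 also: PTEN knockout HCT116 line with beta catenin targeted HCT116 as companion control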
# Conditions: HCT116 PTEN-null viability, 60 h, at 10 µM, stronger effect = lower value
row,SMILES,viability
1,CCC(=O)/C=C1\Sc2ccccc2N1CC,95.3%
2,COCCNc1nc(N)c([N+](=O)[O-])c(NCCO)n1,100%
3,Cc1cc(OCCCC(=O)NCCN2C(=O)S/C(=C\c3cccnc3)C2=O)ccc1Cl,78.4%
4,CC(C)(C)C(=O)N1CCC[C@@]1(CO)C(=O)O,93.1%
5,COc1ccc(/C=C2/C(=O)OCc3cc(OC)c(OC)cc32)c(OC)c1,71.4%
6,CCc1ccc(-c2nn(-c3ccccc3)cc2CSC(=N)N)cc1,1.62% (active)
7,COc1ccc(O[C@H]2C=C[C@@H](c3ccccc3)O[C@@H]2CO/N=C/C[C@@H]2C=C[C@H](OC(C)=O)[C@@H](COC(C)=O)O2)cc1,85%
8,Cc1[nH]n(-c2ccccc2)c(=O)c1/C=N/NC(=O)c1ccoc1C,3.19% (active)
9,COc1cc(/C=C2\SC(=S)N(Nc3ncc(C(F)(F)F)cc3Cl)C2=O)cc(OC)c1OC,88.8%
10,COc1ccc(OC)c(C2C3=C(N=c4s/c(=C\c5cccc(O)c5)c(=O)n42)c2ccccc2CC3)c1 (stereo unspecified),3.19% (active)
11,Cc1ccc(CN2C(=O)N/C(=C/c3cc(C)n(-c4ccccn4)c3C)C2=O)cc1,84.5%
12,COc1cccc(CNCCc2c[nH]c3ccccc23)c1OCc1ccccc1F,1.43% (active)
13,Nc1nc(NCCCN2CCOCC2)nc(Nc2ccccc2)c1[N+](=O)[O-],63.9%
14,COc1ccc(C(=O)O/N=C(\N)Cc2ccc(Cl)cc2Cl)cc1OC,69.4%
15,CCCc1nc2c([nH]1)C(c1cccnc1)C(C#N)=C(N)O2 (stereo unspecified),98.7%
16,N=c1c2c(-c3ccccc3)c(-c3ccccc3)n(Cc3ccccc3)c2ncn1CCCO,1.76% (active)
17,CC(=O)c1cc(-c2ccccc2)n(CCC(=O)NC2CCCCCC2)c1C,74.8%
18,CCc1ccccc1NC(=O)CN(C)C(=O)COc1ccc(C)nc1[N+](=O)[O-],95.3%
19,Cc1c(C2=CCN(S(=O)(=O)c3ccc(Cl)cc3)CC2)c2ccccc2n1C,74%
20,O=C(/C(=C/c1cccc(Cl)c1)c1nc2ccccc2[nH]1)c1ccccc1,1.59% (active)
21,COc1cc(NC(=O)COC(=O)CSc2ccc3ccccc3c2)c(C)cc1[N+](=O)[O-],96.9%

row,SMILES,viability
1,COC(=O)Cc1ccc(NC(=S)NCc2ccc(Cl)cc2)cc1,83.4%
2,O=C(Cn1c(-c2ccccn2)nc2ccccc21)NCCN1CCOCC1,102%
3,CCN(CC)CCOc1ccc2c(c1)C(=NNC(=O)c1ccccn1)c1cc(OCCN(CC)CC)ccc1-2,0.61% (active)
4,COc1ccc(/C(N)=N/OC(=O)CCCc2ccccc2)cc1,94.9%
5,O=C(c1cccs1)N1CCN(Cc2ccc3c(c2)OCO3)CC1,94.4%
6,CC(C)CCN1C(=O)c2ccc(C(=O)Nc3cccc(S(N)(=O)=O)c3)cc2C1=O,88.8%
7,c1ccc2[nH]c(NCCN3CCOCC3)nc2c1,103%
8,Cc1cccc2cc(CN(Cc3cccs3)C(=S)NCc3ccco3)c(=O)[nH]c12,72.6%
9,CC(=O)NC1C(OCc2ccccc2)OC(COC(C)=O)C(OC(C)=O)C1OC(C)=O (stereo unspecified),96.9%
10,Cc1ccc(-n2nc(C)c(/C=N/NC(=O)c3cccs3)c2Cl)cc1,55.5%
11,O=C(NCCOCc1ccc(Cl)cc1)c1ncn[nH]1,101%
12,CCOc1ccc(C(=O)NC(=S)Nc2ccc(NC(=O)C(C)C)cc2)cc1[N+](=O)[O-],87.9%
13,Cc1nc(C)c(C(=O)Nc2cccc(C)c2C)o1,109%
14,O=C1/C(=C\c2cccnc2)CN(Cc2ccccc2)C/C1=C\c1cccnc1,1.06% (active)
15,Cc1cc2oc(C(=O)Nc3c(C)n(C)n(-c4ccccc4)c3=O)c(C)c2cc1Cl,85%
16,O=C(COC(=O)/C(=C/c1cccs1)c1cccs1)NCc1ccccc1Cl,91.8%
17,COc1ccccc1-n1nnnc1S(=O)(=O)Cc1ccc(Cl)cc1,3.39% (active)
18,O=C(CC1SC(=Nc2ccccc2)N(Cc2ccccn2)C1=O)Nc1cccc(Cl)c1 (stereo unspecified),76.2%
19,N#C/C(=C/c1cccc([N+](=O)[O-])c1)c1nnc2n1CCCCC2,30.1%
20,CCn1c(/C=C/c2ccc([N+](=O)[O-])o2)nc2ccccc2c1=O,2.45% (active)
21,CN(C)CCNC(=O)Cc1ccc([N+](=O)[O-])cc1,98.8%

row,SMILES,viability
1,O=C(Nc1ccc2c(c1)OCO2)c1ccc(N2C(=O)c3ccccc3C2=O)cc1,93.1%
2,CCc1ccc(NC(=O)c2ccc(Cn3cc([N+](=O)[O-])cn3)cc2)cc1,99%
3,COc1cccc(N(C(=O)C2COc3ccccc3O2)C(C(=O)NC2CCCCC2)c2ccc(O)cc2)c1 (stereo unspecified),56.8%
4,N#C/C(=C(/O)COC(=O)COc1ccc(Cl)cc1)c1nc2ccccc2[nH]1,5.27%
5,CCOCCCNC(=O)C(=O)NCCCOCC,102%
6,COc1ccc(CCC(=O)OCC(=O)Nc2ccc(C)c(S(=O)(=O)N(C)C)c2)cc1,96.3%
7,CCOC(=O)c1cccnc1NC(=O)c1ccncc1,101%
8,COC(=O)CN1C(=S)N(c2ccccc2)C(=O)C1CC(=O)Nc1ccc(Cl)cc1 (stereo unspecified),91.3%
9,O=C1CCCCC(=O)c2ccccc2N1,97.7%
10,Cn1cc([N+](=O)[O-])c(C(=O)Nc2cnn(Cc3ccc(F)cc3)c2)n1,3.56% (active)
11,CCC1CCc2c(sc(NC(C)=O)c2C#N)C1 (stereo unspecified),95.5%
12,CCCCCC(=O)Nc1ccc(C(=O)N/N=C/c2ccc([N+](=O)[O-])cc2)cc1,1.62% (active)
13,COC(=O)CN1C(=O)C(O)=C(C(C)=O)C1c1ccc([N+](=O)[O-])cc1 (stereo unspecified),96.7%
14,CCCN=C1NC(=O)C(CC(=O)NCCc2ccc(OC)c(OC)c2)S1 (stereo unspecified),96.5%
15,CCCNC(=O)OC[C@H]1O[C@H](CCO/N=C/[C@@H](NS(=O)(=O)c2ccc(C)cc2)[C@H](C)/C=C/CC(=O)OC)C=C[C@@H]1Oc1ccc(OC)cc1,0.23% (active)
16,COC(=O)c1sc2ncccc2c1OCc1ccc(Cl)cc1Cl,63.7%
17,O=C(Nc1cc(C(F)(F)F)ccc1Cl)C(=O)N1CCCCC1,91.1%
18,O=C(Nc1cccc2ccccc12)N1CCN(Cc2ccc3c(c2)OCO3)CC1,1.32% (active)
19,Cn1cc(/C=C/c2nc3ccccc3c(=O)n2-c2cccc([N+](=O)[O-])c2)c2ccccc21,62.3%
